The test system of assay [1] is Wnt5a (protein binding on small-molecule microarray). Put plainly: small molecules binding Wnt5a protein – biophysical, small-molecule microarray, 635/667 nm fluorescence, primary screen (AID 1142).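 Note: fluorescence read at 667 nm with signal to noise per printed feature.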 Particulars: 635 nm fluorescence, higher = more signal.
Assay [2] is described as follows: ATP-based viability of Huh7 replicon cells – cell-based, CellTiter-Glo luminescence, basal, 48 h, cytotoxicity control for HCV replication inhibitor project, primary screen (AID 1143).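 Note: Huh7 hepatoma cells carrying a hepatitis C replication reporter with no stimulus; test concentration not given here.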 Particulars: higher = more signal, called active from +8 up or from −8 down.
The nature of assay [3]: Pseudomonas biofilm growth suppression – PAO1 strain, BacTiter-Glo luminescence, LB-PBS, primary screen (AID 1144). The following applies: P. aeruginosa PAO1 biofilm, 12 h, higher = more signal.
Assay [4] can be described thus: basal CRE-LacZ reporter activity in PC12 – cell-based, unstimulated, primary screen (AID 1145). The following applies: no forskolin, luminescence, 4.5 h, higher = more signal, called active from +8 up or from −8 down.
Assay [5] is described as follows: forskolin-driven CRE-LacZ activity in PC12 – cell-based, CRE-LacZ reporter, forskolin-stimulated, primary screen (AID 1146).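 Note: PC12 cells with 6xCRE LacZ reporter stimulated by forskolin 10 µM; beta-galactosidase reporter signal reflecting CREB driven transcription.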 Particulars: luminescence, 4.5 h, higher = more signal, called active from +8 up or from −8 down.
Assay [6] concerns the target Streptavidin (Streptomyces avidinii) (UniProt P22629). Description: compounds binding control protein streptavidin – biophysical, small-molecule microarray, 635/667 nm fluorescence, artefact control for SMM compound annotation, primary screen (AID 1147).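 Note: signal reflects streptavidin binding to arrayed compounds as a control protein.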 The following applies: higher = more signal.
The nature of assay [7]: probe aInhba binding on compound microarray – biochemical, small-molecule microarray, 635/667 nm fluorescence, primary screen (AID 1148).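 Note: score merges 667nm spot fluorescence with signal-to-noise for antibody binding to printed compounds.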 The following applies: higher = more signal.
The target of assay [8] is Torsin-1A (Homo sapiens) (UniProt O14656). Description: TOR1A wild-type binding on microarray – cell lysate, small-molecule microarray, lysate, 635/667 nm, primary screen (AID 1149). Particulars: COS7 hTOR1A-WT lysate, 635 nm fluorescence, higher = more signal.
Assay [9] has the same target. Description: torsin A mutant lysate binding on microarrays – cell lysate, small-molecule microarray, COS7 lysate, 635/667 nm fluorescence, primary screen (AID 1150).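 Note: score pools 667 nm emission and signal to noise measuring lysate protein binding.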 Particulars: COS7 hTOR1A mutant lysate, 635 nm fluorescence, higher = more signal.
For assay [10], the system named is Sonic hedgehog protein (Shh). Description: Sonic hedgehog microarray binding compounds – biochemical, small-molecule microarray, 635/667 nm fluorescence, primary screen (AID 1151).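 Note: Shh protein binding to compounds spotted on small-molecule microarray slides; score combines spot fluorescence intensity with signal-to-noise across triplicate slides.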 The following applies: 635 nm fluorescence, higher = more signal.

The structures appear in SMILES notation. The source made the active and inactive calls. Unless noted, the rule behind the calls is not given here.

Streptavidin (Streptomyces avidinii), sequence (P22629 whole entry, looked up): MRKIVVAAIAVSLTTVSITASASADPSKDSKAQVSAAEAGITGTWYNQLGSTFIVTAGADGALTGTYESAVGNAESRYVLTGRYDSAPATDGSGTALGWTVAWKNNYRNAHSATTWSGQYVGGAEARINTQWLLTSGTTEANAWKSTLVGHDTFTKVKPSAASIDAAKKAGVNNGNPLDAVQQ
Torsin-1A (Homo sapiens), sequence (O14656 whole entry, looked up): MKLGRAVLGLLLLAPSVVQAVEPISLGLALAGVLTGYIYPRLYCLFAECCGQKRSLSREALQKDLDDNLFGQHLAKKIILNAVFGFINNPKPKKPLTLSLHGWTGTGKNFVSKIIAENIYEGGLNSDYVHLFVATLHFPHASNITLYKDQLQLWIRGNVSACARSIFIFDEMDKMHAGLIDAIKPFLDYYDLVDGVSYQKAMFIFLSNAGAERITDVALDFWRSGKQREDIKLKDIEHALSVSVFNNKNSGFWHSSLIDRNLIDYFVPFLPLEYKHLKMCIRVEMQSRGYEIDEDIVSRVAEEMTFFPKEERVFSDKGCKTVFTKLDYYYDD

With `O=C1NC(=O)C2C1C=CC(C(O)c1ccccc1)N2Nc1ccc(Cl)cc1Cl` (stereo not given), the composite z-score was 0.656 in assay [1]; 2.01 in assay [6]; 0.225 in [7]; 1.01 with Torsin-1A (Homo sapiens) [8]; 1.4 with Torsin-1A (Homo sapiens) [9]; 1.68 in assay [10]. Also, the z-score in assay [2] was -2.84 (inactive); in assay [3] it was -1.4 (inactive); in assay [4], 0.429 (inactive); in assay [5] it was -0.12 (inactive).
Regarding `CCCCC=C[C@@H](NC(=O)Oc1cccc(C(F)(F)F)c1)c1ccccc1`, the composite z-score in [1] was 1.61; in assay [6], 1.84; in assay [7] it was 0.996; with Torsin-1A (Homo sapiens) [8] it was 0.961; with Torsin-1A (Homo sapiens) [9], 0.947; in assay [10], -0.629. Also, the z-score was -3.46 (inactive) in assay [2], -0.721 (inactive) in assay [3], 0.201 (inactive) in [4] and 0.0897 (inactive) in [5].
As to `[N-]=[N+]=NCc1ccccc1C[C@]1(C(=O)NCC(O)CO)N=C(c2ccc(OCCCO)cc2)O[C@H]1c1ccccc1` (stereo not given in full), the composite z-score was 0.185 in assay [1]; 0.236 in [6]; 0.109 in assay [7]; 0.381 in the assay with Torsin-1A (Homo sapiens) [8]; 0.777 in the assay with Torsin-1A (Homo sapiens) [9]; -1.52 in assay [10]. Moreover, the z-score was -3.58 (inactive) in [2], 0.55 (inactive) in assay [3], 1.87 (inactive) in [4] and -0.621 (inactive) in [5].
On to `CCCN1C(=O)[C@]2(CCS(=O)(=O)c3ccccc3)N=C(c3ccc(OCCCO)cc3)O[C@@H]2c2ccccc21`, for which the composite z-score is 0.419 in assay [1]; 1.24 in [6]; 0.0475 in [7]; 1.33 with Torsin-1A (Homo sapiens) [8]; 1.24 in the assay with Torsin-1A (Homo sapiens) [9]; 1.13 in assay [10]. The z-score in [2] was -4.93 (inactive); in assay [3], -1.32 (inactive); in assay [4], -0.254 (inactive); in assay [5], -1.53 (inactive).
As for `COC(=O)[C@@]1(Cc2ccc(OC)cc2)[C@H]2c3cc(C(=O)N4CCCC4)n(Cc4ccccc4)c3C[C@H]2CN1C(=O)c1ccccc1`, the composite z-score is 2.34 in [1]; 2.04 in assay [6]; 1.76 in [7]; -0.0218 with Torsin-1A (Homo sapiens) [8]; 0.107 in the assay with Torsin-1A (Homo sapiens) [9]; -0.442 in assay [10]. The z-score in assay [2] was -2.68 (inactive); in assay [3] it was 0.888 (inactive); in assay [4], 0.194 (inactive); in [5], -0.754 (inactive).
For the molecule `C=C(C)C1C(=C)CN([C@H](CO)c2ccccc2)C1=O` (stereo not given in full), the composite z-score was -0.231 in assay [1]; -1.12 in assay [6]; -0.103 in assay [7]; -1.46 with Torsin-1A (Homo sapiens) [8]; -0.821 in the assay with Torsin-1A (Homo sapiens) [9]; 1.28 in [10]. Also, the z-score in assay [2] is -0.677 (inactive); in assay [3], -0.65 (inactive); in [4], -0.141 (inactive); in [5], 0.176 (inactive).
For the molecule `COCCOC(=O)N1C(=O)[C@@]2(c3cc(C#CC4=CCCCC4)ccc31)[C@H](C(=O)N1CCc3cc(OC)c(OC)cc3C1)[C@H]1C(=O)O[C@H](c3ccccc3)[C@H](c3ccccc3)N1[C@@H]2c1ccc(OCCO)cc1`, the composite z-score worked out at 0.538 in assay [1]; 0.665 in [6]; 0.0649 in assay [7]; 0.304 in the assay with Torsin-1A (Homo sapiens) [8]; 0.295 with Torsin-1A (Homo sapiens) [9]; 1.38 in assay [10]. In addition, the z-score is -0.571 (inactive) in [2], -0.259 (inactive) in [3], -0.475 (inactive) in assay [4] and -0.381 (inactive) in assay [5].
`COc1ccc(C(O)C2C=CC3C(=O)NC(=O)C3N2Nc2ccccn2)cc1` (stereo not given): the composite z-score in assay [1] is 0.273; in [6], -0.0335; in [7], 0.0659; in the assay with Torsin-1A (Homo sapiens) [8], 0.21; in the assay with Torsin-1A (Homo sapiens) [9], 0.353; in [10] it was 0.3. Also, the z-score in [2] was 1.06 (inactive); in assay [3], -0.727 (inactive); in assay [4], -0.329 (inactive); in assay [5], -0.239 (inactive).
As for `COc1ccc([Si](C)(C)[C@@H]2[C@@H](CC(=O)N3Cc4ccccc4C[C@H]3CO)O[C@]3(C(=O)N(C)c4c(Br)cc(C)cc43)[C@H]2C)cc1`, the composite z-score in [1] was 0.251; in [6] it was 0.813; in [7], -0.0645; in the assay with Torsin-1A (Homo sapiens) [8], 1.01; with Torsin-1A (Homo sapiens) [9] it was 1.19; in assay [10], 2.14. For the same molecule, the z-score in assay [2] was -5.91 (inactive); in assay [3] it was -1.41 (inactive); in assay [4], 6.12 (inactive); in assay [5] it was 0.0739 (inactive).
Turning to `C=CCNC(=O)[C@H]1[C@@H]2C(=O)O[C@@H](c3ccccc3)[C@@H](c3ccccc3)N2[C@@H](c2ccc(O)cc2)[C@]12C(=O)N(C(=O)OCCOC)c1ccc(C#CCNC(N)=O)cc12`, the composite z-score in assay [1] is 0.415; in assay [6] it was -0.231; in assay [7], 0.223; with Torsin-1A (Homo sapiens) [8] it was 0.181; with Torsin-1A (Homo sapiens) [9], -0.0483; in assay [10] it was 1.55. Also, the z-score in assay [2] was 0.621 (inactive); in [3], 0.283 (inactive); in assay [4], 0.0736 (inactive); in assay [5], -0.036 (inactive).
In the case of `COc1ccc(NN2C(C(O)c3ccc([N+](=O)[O-])cc3)C=CC3C(=O)N(C4CCCCC4)C(=O)C32)cc1` (stereo not given), the composite z-score in assay [1] was -0.0777; in assay [6], 1.99; in assay [7], 0.199; with Torsin-1A (Homo sapiens) [8], -0.233; in the assay with Torsin-1A (Homo sapiens) [9], 0.382; in assay [10], -0.49. For the same molecule, the z-score in assay [2] is -0.416 (inactive); in [3], -1.05 (inactive); in assay [4] it was -0.667 (inactive); in assay [5] it was -0.441 (inactive).
Regarding `C=CCC(OC(C)=O)[C@@H]1[C@@H](N(Cc2ccc(-c3cccc(C(F)(F)F)c3)o2)C(=O)c2ccc(-c3ccccc3)cc2)c2cc(OCCCO)ccc2N1C(=O)c1ccc(-c2ccccc2)cc1` (stereo not given in full), the composite z-score is -0.0065 in assay [1]; 0.0998 in [6]; -0.0403 in assay [7]; -0.0662 with Torsin-1A (Homo sapiens) [8]; 0.0093 with Torsin-1A (Homo sapiens) [9]; 0.32 in assay [10]. Besides, the z-score is 0.42 (inactive) in assay [2], 0.103 (inactive) in [3], 0.0176 (inactive) in assay [4] and 0.262 (inactive) in assay [5].
Take `C#CCN(CC1=CCCCC1)[C@H](c1ccccc1Br)[C@@H](O)Cc1ccccc1`: the composite z-score in assay [1] is -0.0365; in assay [6], -0.949; in [7], -0.159; with Torsin-1A (Homo sapiens) [8], 1.07; with Torsin-1A (Homo sapiens) [9], 0.962; in assay [10], -0.515. Further, the z-score in [2] was -1.5 (inactive); in [3], 0.0281 (inactive); in assay [4], 2.21 (inactive); in assay [5] it was 0.219 (inactive).
As for `COC(=O)[C@@]1(Cc2ccc(OC)cc2)[C@H]2c3cc(C(=O)N(C)C)n(Cc4cccc5ccccc45)c3C[C@H]2CN1C(=O)c1ccccc1`, the composite z-score in [1] was 1.44; in assay [6], 0.697; in [7], 0.943; with Torsin-1A (Homo sapiens) [8], 0.817; with Torsin-1A (Homo sapiens) [9], 1.14; in assay [10], 0.659. For the same molecule, the z-score in assay [2] was -4.45 (inactive); in [3], -0.0601 (inactive); in [4], 0.0075 (inactive); in assay [5], 0.458 (inactive).

The record behind these values is PubChem BioAssay.
